From PubChem
E coli growth-1 = E. coli growth inhibition; Escherichia coli growth, OD600, 23 h; hits give low values; AID 1053175; actives 0.21% (n = 330,000); OD600 absorbance (test concentration not listed);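 active = OD600 absorbance below the run mean of sample wells minus 3.6 SD, in any replicate, cut at about 0.56 in these data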
phage Ecoli inh = E. coli growth loss with phage present; growth absorbance; inhibition, % at 11.9 µM; actives 0.26% (n = 360,000); in the data active = inhibition above about 11%
AddAB inh = less growth of phage-infected E. coli with AddAB; E. coli expressing H. pylori AddAB, absorbance growth; inhibition, % at 11.9 µM; actives 0.29% (n = 330,000); AID 435030; in the data active = inhibition above about 12%;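 also: 0% = vehicle wells of infected cells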
Tat transport = inhibitors of E. coli Tat protein transport | AID 488895 | E. coli MC4100 TorA-mCherry Tat export, fluorescence | actives 0.036% (n = 340,000) | inhibition, % at 10 µM;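 active = mean replicate inhibition at least 50% and at least half of replicates individually reaching 50%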;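 also: exported cargo escapes ClpAP degradation while cytoplasmic cargo is degraded and loses fluorescence; 0% = median of neutral control wells and 100% = median of NaSCN control wells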
E coli growth-2 = reduces bacterial viability in AddAB counter-screen. E. coli V3065 growth, OD600 absorbance, 18 h. inhibition, % at 11.9 µM. actives 0.27% (n = 330,000);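 active = inhibition above the campaign's mean inhibition across all tested compounds plus 3 SD, cut at about 9.9% in these data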;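 also: uninfected addAB+ strain grown without phage in ampicillin broth; 0% = DMSO wells and 100% = ciprofloxacin 0.95 µg/ml wells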
Starred values were filed as active, the others as inactive; ? = inconclusive; · = not tested or not shown; ! = not active in a repeat. A selection: hits, their analogues and other compounds. The true share with any hit is near 0.51%.

SMILES	E coli growth-1	phage Ecoli inh	AddAB inh	Tat transport	E coli growth-2
CCCCCCCCCCCCN1[C@@H](CC(=O)O)c2cc(C(F)(F)F)ccc2S1(=O)=O	·	4.9	1.8	51.8*	0.0
FC(F)Sc1ccc(NC(=S)NC(c2ccccc2)c2ccccc2)cc1	0.697	5.4	7.9	-2.6	5.8
CCCCC(=O)NC(c1ccc(OC)cc1)c1ccc2cccnc2c1O (stereo not given)	·	10.1	·	·	·
COCc1cc(C=NNC(=O)Cc2ccc(Cl)cc2)ccc1OC	0.247*	·	·	·	·
Cc1nc2ccccn2c1C(=O)NN=Cc1ccc([N+](=O)[O-])o1	0.516*	·	·	·	·
CCc1nnc(NN=Cc2ccc(N3CCC(C)CC3)c([N+](=O)[O-])c2)n1N	0.71	·	·	·	·
Fc1ccc(NC(=S)Nc2ccc(F)c(Cl)c2)cc1Cl	0.495*	·	1.9	-9.2	0.0
FC(F)(F)c1cccc(C=NNC(=S)NC2CCCCC2)c1	0.748	·	·	·	·
O=C(O)c1cccc(Cn2c(Cl)c(C=NNC(=O)c3ccco3)sc2=O)c1	0.652	·	·	·	·
O=C(CC(=O)c1cc(Cl)ccc1O)c1ccccc1	0.476*	-3.2	-3.4	-13.9	-1.7
CCCCN(C)CCn1c(=S)[nH]c2ncccc2c1=O	0.676	3.7	-0.2	51.4*	3.4
C=CC[n+]1ccc(/C=C2\C=Cc3cc(C)ccc3N2CC)c2ccccc21	0.435*	·	·	-172.9	·
O=C(Nc1ccc(OC(F)(F)F)cc1)Nc1cccc([N+](=O)[O-])c1	0.395*	10.2	8.7	-23.4	9.3
CC1c2cccc(O)c2C(=O)C2C(=O)C3(O)C(=O)C(C(N)=O)C(=O)C(N(C)C)C3C(O)C21 (stereo not given)	0.068*	·	·	·	·
CCN(CC)c1ccc(N=Cc2ccc([N+](=O)[O-])o2)cc1	0.146*	4.9	11.6	-1.3	5.0
Cc1ccc(CCNC(=O)C2CCCN(S(=O)(=O)c3c(C)noc3C=CN(C)C)C2)cc1 (stereo not given)	0.673	·	·	·	·
O=C(Cc1ccccc1)NC(Cc1ccccc1)C(=O)O (stereo not given)	0.709	·	·	·	·
c1ccc(Nc2ccccc2Nc2ccccn2)nc1	0.708	2.3	1.8	-0.3	3.7
CC1=NNC(=O)C1CCC(=O)NN=Cc1ccc(Cl)c(Cl)c1 (stereo not given)	0.672	·	·	·	·
COc1ccccc1C=NNC(=O)c1ccc(C)nc1	0.685	·	·	·	·
O=C(Nc1ccc(Cl)c(Cl)c1)Nc1nccs1	·	3.9	0.0	0.8	1.9
O=C(NN=Cc1ccco1)c1cc(-c2ccc(Br)s2)[nH]n1	0.644	·	·	·	·
COc1ccc2cc(C(c3nnnn3C3CCCC3)N3CCCCCC3)c3nnnn3c2c1 (stereo not given)	0.776	2.1	9.2	-3.9	12.2*
O=C(NCCCNCCCNC(=O)c1ccc(C=NO)nc1)c1ccc(C=NO)nc1	0.617	·	·	·	·
OC(c1cc(-c2ccc(C(F)(F)F)cc2)nc(C(F)(F)F)c1)C1CCCCN1 (stereo not given)	0.494*	7.4	3.2	12.3	6.2
SMILES	E coli growth-1	phage Ecoli inh	AddAB inh	Tat transport	E coli growth-2
CNCC(CC1CCCCC1)NCC(CC(C)C)NCCc1cccc(C(F)(F)F)c1 (stereo not given)	0.068*	·	·	·	·
O=C(CSc1nc2ccccc2[nH]1)Nc1ccc2c(c1)OCCO2	0.621	9.3	11.6	-5.3	10.2*
CCCCCCCCN1C(CC(=O)O)c2cc(C(F)(F)F)ccc2S1(=O)=O (stereo not given)	0.653	·	·	·	·
O=C(CN(Cc1ccccc1Cl)C(=O)CNS(=O)(=O)c1ccc(F)cc1)NCC1CCCO1 (stereo not given)	0.655	1.2	-1.1	52.7*	0.7
O=C(CSc1nnc(-c2ccccc2)n1-c1ccc(Cl)cc1)N/N=C/c1ccco1	·	3.6	-7.5	3.8	11.1*
COc1cccc(C=Nn2cnc3cc(C)c(C)cc32)c1OC	0.687	·	·	·	·
C=CC1=C(C(=O)O)N2C(=O)C(NC(=O)C(=NOCC(=O)O)c3csc(N)n3)C2SC1 (stereo not given)	0.0625*	·	·	·	·
O=Cc1ccc(O)c2ncccc12	0.093*	·	·	0.3	·
CCCCCCCCCn1c2c(c(=N)c3c1CCC3)CCCC2	0.43*	·	·	29.6	·
CCN1/C(=C/c2ccc3cc(C)ccc3[n+]2CC)Sc2cc(C)ccc21	0.351*	8.2	·	-3.8	·
O=C(Nc1ccc(Cl)cc1)NN1CCCCCC1	0.622	2.9	·	6.4	·
O=[N+]([O-])c1ccc(-[n+]2ccc3ccccc3c2)c([N+](=O)[O-])c1	0.446*	3.5	5.0	-0.6	1.9
CCOc1ccc(NC(=O)Cn2cc(C(C)=O)c3ccccc32)cc1	0.734	3.4	1.1	-5.8	-1.6
CCOC(=O)C1=C(C)N=c2sc(=Cc3ccc(OCC(=O)O)c(OC)c3)c(=O)n2C1c1ccc(Cl)cc1 (stereo not given)	0.604	·	·	·	·
CCn1cc(C(=O)NCc2cccc(C(F)(F)F)c2)c(=O)c2ccc(C)nc21	0.456*	-0.7	3.4	-9.6	0.8
CN(C)CCn1nnnc1SCC1=C(C(=O)O)N2C(=O)C(NC(=O)Cc3csc(N)n3)C2SC1 (stereo not given)	0.0615*	·	·	·	·
O=C1Nc2ccc(Br)cc2C12NNc1ccccc1O2 (stereo not given)	0.432*	6.1	9.9	-3.5	6.2
O=C(COc1ccc(Cl)cc1)Nc1ncc([N+](=O)[O-])s1	0.66	3.3	·	-4.6	·
O=C(Oc1ccc(Cl)c2cccnc12)c1cccnc1	0.372*	-1.3	1.5	-5.7	1.2
O=C(Nc1cccc(Cl)c1)Nc1nccs1	0.54*	2.2	1.4	-7.7	-1.2
Cc1cc(NC(=O)Nc2cccc([N+](=O)[O-])c2)no1	0.68	1.8	3.7	6.3	1.8
CCC1=C(OC(=O)N(CC)CC)N2C(=O)OC(=NCC3CC3)[C@]2(C)C2C1=CCC1C(=O)NC(=O)C12 (stereo not given in full)	0.644	·	·	·	·
CCN(Cc1ccccc1)c1ccc(/C=N/N2CCOCC2)cc1	·	3.3	-0.8	-5.8	1.6
CCOc1ccc(C(=O)Nc2ccc(N3CCN(C)CC3)cc2)cc1	0.624	4.6	3.5	-1.8	0.0
N#Cc1ccc(NC(=O)NN2CCCCCC2)cc1	0.528*	10.4	·	11.8	·
SMILES	E coli growth-1	phage Ecoli inh	AddAB inh	Tat transport	E coli growth-2
CCc1n[nH]c(=S)n1N=Cc1cc(Br)c(O)c(OC)c1	0.645	·	·	·	·
CCCCCC=CCC(O)C=Cc1cccc(CC(O)CCCCO)n1 (stereo not given)	0.674	·	·	·	·
CCOC(=O)[C@@H]1[C@H]2COc3cc(OC)ccc3[C@@H]2N2C(=O)N(c3ccc(C(F)(F)F)cc3)C(=O)[C@@]12C	·	3.4	1.8	1.6	0.7
CCCCCCCOC(=O)C[N+](C)(C)CCOC1CC2CCC1(C)C2(C)C (stereo not given)	0.316*	5.1	·	22.1	·
CCC(=O)NC(=S)NNC(=O)c1ccc(OC)cc1	0.458*	-5.8	-1.4	12.4	0.7
COC(=O)c1ccc(NC(=O)Nc2ccc(F)cc2F)cc1	0.714	7.3	4.7	-0.5	0.0
CCCCCCCCCCCCCCCCn1cc[n+](C)c1	0.0655*	1.9	0.4	?	-3.2
